Assay outcomes deposited in PubChem BioAssay by National Center for Advancing Translational Sciences (NCATS).
uPA surface inh: qHTS for Inhibitors of Cell Surface uPA Generation; cell surface uPA generation assay, qHTS; Potency, µM (titrated, usually from 38.3 µM), most hits filed as inhibitors; 0.31% of 330,000 active; AID 540303, 2011; active = well fitted inhibition curve with a large enough effect; inconclusive = small, poorly fitted or top-dose-only effect; inactive = no such curve, though single readings can be large or run the other way; tested in mouse RAW 264.7 cells; also: nearly all actives have a fitted effect of over 55% in size
HT1080 IDH1KD tx: qHTS for induction of synthetic lethality in tumor cells producing 2HG: qHTS for the HT-1080-IDH1KD cell line; HT-1080 IDH1 knockdown viability, ATP luminescence, 48 h; Potency, µM (series often up to 46.1 µM), most hits filed as cytotoxic; 2% of 360,000 active
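Viability of IDH1-knockdown HT-1080 fibrosarcoma cells was assessed by CellTiter-Glo after 48 h at 37 °C with titrated compound; concentration-effect curves were classified by fit quality and response size.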
DT40 TDP1 CPT: qHTS for Inhibitors of human tyrosyl-DNA phosphodiesterase 1 (TDP1): qHTS in cells in presence of CPT. AID 686979, 2013. Potency, µM (titrated, usually from 46.2 µM), actives largely listed as inhibitors. 12% of 420,000 active. chicken DT40 Tdp1-/-;hTDP1 cells + 20 nM CPT, ATP luminescence, 48 h; also: nearly all actives have a fitted effect of over 55% in size
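Chicken DT40 Tdp1-/- cells stably complemented with human TDP1 were seeded at 400 cells/well in medium containing 20 nM camptothecin, exposed to pin-transferred compounds, and grown at 37 °C for at least 48 hr. Viability was read as ATP luminescence.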
DT40 TDP1 no CPT: qHTS for Inhibitors of human tyrosyl-DNA phosphodiesterase 1 (TDP1): qHTS in cells in absence of CPT. Potency, µM (titrated, usually from 46.2 µM), actives largely listed as inhibitors. 15% of 420,000 active. DT40 Tdp1-/- hTDP1 cells, no CPT, ATP luminescence, 48 h; also: nearly all actives have a fitted effect of over 55% in size
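Camptothecin absent (DMSO only). Human TDP1-complemented DT40 knockout cells, 400 cells/well, 37 °C for minimum 48 hr; ATP measured via CellTiter-Glo, 30 min dark incubation, luminescence.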
HT1080NT lethal: qHTS for induction of synthetic lethality in tumor cells producing 2HG: qHTS for the HT-1080-NT fibrosarcoma cell line; AID 686970, 2013; 1.6% of 360,000 active; HT-1080-NT fibrosarcoma viability, CellTiter-Glo ATP luminescence, 48 h; Potency, µM (series often up to 46.1 µM), most hits filed as cytotoxic;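 also: NT is the 2HG producing partner of a matched IDH1 knockdown line; nearly all actives have a fitted effect of over 55% in size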
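750 cells/well, RPMI + 5% FBS; 2 h settle, compound pin-transfer, 48 h at 37 degrees C. CellTiter-Glo 10 min RT, luminescence. Normalized to DMSO and media-only wells.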
IL1B secr inh: qHTS for Inhibitors of Inflammasome Signaling: IL-1-beta AlphaLISA Primary Screen. THP-1 LPS/ATP IL-1B secretion, AlphaLISA, 16 h; active compounds read low. activity change, % at 57.5 µM. 4.7% of 360,000 active. AID 743279, 2014; in the data active = activity change below about -50%; inconclusive = mostly about -30% to -49%
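Secreted IL-1B measured by AlphaLISA bead assay after 16 h compound exposure of THP-1 cells; compounds (final up to 57.5 uM) added 1 h before LPS (250 ng/mL) and ATP (1.25 mM) stimulation; lower signal means less secretion.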
A number is an active result; 0 = inactive; ? = inconclusive; - = not tested or not shown; ! = not active in a repeat. In the library only some 19% were active in any assay of this set; here they are far more common. Unless noted, calls follow the shape of the dose curve; as a rule, active = well fitted curve in the direction sought with a large enough effect; inconclusive = small, poorly fitted or top-dose-only effect, or another doubt; inactive = no such curve, though single readings can be large; an effect the other way counts as inactive or inconclusive.

SMILES	uPA surface inh	HT1080 IDH1KD tx	DT40 TDP1 CPT	DT40 TDP1 no CPT	HT1080NT lethal	IL1B secr inh
CC1CN(S(=O)(=O)c2ccc(C(=O)Nc3nnc(-c4ccc5c(c4)CCCC5)o3)cc2)CC(C)O1 (configuration not stated)	?	0	6.5µM	12µM	0	0
O=C(NC1CCCC1)c1ccc2c(c1)N(Cc1ccc(C(F)(F)F)cc1)C(=O)c1ccccc1S2	-	-	21µM	9.2µM	-	-
C/C(=N\Nc1nc2ccccc2[nH]1)c1cc2ccccc2o1	?	?	?	18µM	?	-95
CCNC(=O)C1CCCN(C(=O)c2ccc(OC(F)F)cc2)CC1 (configuration not stated)	-	0	0	0	0	0
Cc1nn(CCCC(=O)NCCCN2CCN(C)CC2)c(=O)c2c1sc1ccccc12	0	0	0	0	0	0
CCNC(=O)c1c(NC(=O)c2cc(-c3cc(C)ccc3O)n[nH]2)sc2c1CCCC2	0	0	?	16.4µM	0	0
CC1(C(=O)NS(=O)(=O)c2cccc(C#N)c2)CCN1C(=O)Cc1ccccc1 (configuration not stated)	-	0	0	0	0	0
C[C@@]12CCC3[C@@](CCC4[C@@]3(C)CCC[C@@]4(C)C(=O)O)(CC1=O)C2 (some centres not stated)	0	0	0	0	0	0
O=C(c1ccncc1)N(Cc1cc2ccccc2[nH]c1=O)C1CCCCC1	-	5.6µM	?	?	7.1µM	0
COc1cc(NC(C)CCCN)c2nc(C)ccc2c1Oc1ccc(F)cc1 (configuration not stated)	-	0	25.9µM	10.3µM	0	0
Cc1ccc(NC(=O)Nc2ccc3c(c2)N(C)C(=O)CS3)cc1C	0	0	?	?	0	?
Cc1ccc(C)n1-c1ccc(C(=O)NN)cc1	0	0	7.3µM	21µM	0	0
Cc1ccc(C(=O)NC(=S)/C=C2\N(C)c3ccccc3C2(C)C)cc1	?	0	8.2µM	3.66µM	0	0
CC(c1ccccc1)C1CC(=O)N(CC(=O)O)C1=O (configuration not stated)	0	0	0	0	0	0
COc1ccc(CNC(=O)C2CCN(S(=O)(=O)c3ccc4c(ccn4C)c3)CC2)cc1	-	-	0	?	-	-
C=C1CCN(c2ccc(C(=O)NCc3ccc(OC)cc3)cc2[N+](=O)[O-])CC1	0	0	21µM	?	0	-75
COCCNC(=O)CSc1nc2cc3c(cc2c(=O)n1Cc1ccco1)OCO3	0	0	0	0	0	0
COc1ccc(NC(=O)COC(=O)C23CC4CC(CC(NC(C)=O)(C4)C2)C3)cc1S(=O)(=O)N1CCOCC1	0	0	25.9µM	16.4µM	0	0
COc1ccc(/C=N/NC(=O)CN(CCc2ccccc2)S(=O)(=O)c2ccc(NC(C)=O)cc2)cc1OC	0	0	?	?	0	0
CCC(Sc1nc2n[nH]c(C)c2c(=N)n1-c1cccc(Cl)c1)C(=O)NCCOC (configuration not stated)	0	?	23µM	13µM	0	0
Cc1cc(C)c2oc(C(=O)Nc3c(C)n(C)n(-c4ccccc4)c3=O)cc(=O)c2c1	-	-	0	0	-	-
COCCNC(=O)c1ccc2c(c1)N(Cc1ccc(C(F)(F)F)cc1)C(=O)c1ccccc1S2	-	-	16µM	?	-	-
CCCN(CC(=O)Nc1ccccc1OC)C(=O)c1ccc(=O)[nH]c1	0	0	?	0	0	0
O=C(NCc1ccco1)C1CCN(C(=O)c2ccc(Cl)cc2Cl)CC1	0	0	0	0	0	0
CCc1cc(C(=O)N2CCCC(C(=O)c3cccc4ccccc34)C2)n(C)n1 (configuration not stated)	0	0	?	14.6µM	0	0
SMILES	uPA surface inh	HT1080 IDH1KD tx	DT40 TDP1 CPT	DT40 TDP1 no CPT	HT1080NT lethal	IL1B secr inh
CN(C)c1ccc(N=Cc2nc(-c3ccccc3)oc2OC(=O)c2ccccc2)cc1	0	0	18µM	23µM	0	0
COc1ccc(C(C)=O)cc1COC(=O)C1CCN(C(=O)c2ccc(Cl)cc2)CC1	?	0	0	0	0	0
O=C(Nc1ccc(N2CCN(C(=O)c3ccccc3)CC2)cc1)c1ccc2c(c1)OCCO2	?	0	21µM	?	0	-94
COc1cc(NC(=O)c2sc3ncn(CC(=O)N4CCCCC4)c(=O)c3c2C)cc(OC)c1OC	0	0	0	0	0	0
O=Nc1c2cc(-c3ccccc3)[nH]nc-2c2ccccc12	0	?	20.6µM	20.6µM	0	0
CCN1CCN(Cc2c(O)ccc3c2O/C(=C\C=C\c2ccccc2)C3=O)CC1	0	?	25.9µM	11.6µM	?	-100.4
O=C1[C@H](Cc2ccccc2)NCCCC[C@@H](c2ccco2)N1Cc1ccccc1	0	0	?	12.6µM!	0	0
CCN(CC)S(=O)(=O)c1cc(NC(=O)CCNC(=O)c2ccco2)ccc1C	0	0	?	?	0	0
COc1cc(/C=C(\C#N)C(=O)Nc2cc(C(F)(F)F)ccc2Cl)ccc1OCC(=O)Nc1cccc(C(F)(F)F)c1	0	0	23.1µM	?	0	0
CC(NS(=O)(=O)OCC(Cl)(Cl)Cl)c1ccc(Br)cc1 (configuration not stated)	0	0	0	0	0	0
CCN(CCNCC(O)COCc1ccc(Cl)cc1)c1cccc(C)c1 (configuration not stated)	0	?	?	?	16µM	-
CC(Sc1nnc2ccccn12)C(N)=O (configuration not stated)	0	0	0	0	0	0
Cc1ccc2oc3c(c(=O)c2c1)C(c1ccccc1F)N(CCCN1CCOCC1)C3=O (configuration not stated)	-	-	?	18.4µM	-	-
Cc1ccc(COC(=O)c2nn(C)c(=O)c3ccccc23)cc1	0	?	?	13µM	0	0
O=C(NCCSSCCNC(=O)c1ccccc1)c1ccccc1	0	0	18µM	16µM	0	-68
COc1cccc(OC(=O)CSc2nnc(-c3cccs3)o2)c1	-	-	0	0	-	-
O=C([C@@H]1CC=C[C@@H]2CCN(C3CCCCC3)C(=O)[C@@H]21)N1CCOCC1	-	-	0	0	-	-
